“And” between values parts separate entries of the source, which are not always exact repeats. Equal entries are not always repeated. The campaign covered roughly 75,000 compounds. About 5,700 (7.6%) were called active. Inconclusive results (about 7%) are left out. The calls are words filed in the database; no cut-off is given here. Only a selection was taken, and actives are over-represented in it overall.
biological target: T1, 3-hydroxyacyl-CoA dehydrogenase type-2 (Homo sapiens) (UniProt Q99714); test: qHTS Assay for Inhibitors of HSD17B4, hydroxysteroid (17-beta) dehydrogenase 4.; type: functional
T1 sequence (whole entry): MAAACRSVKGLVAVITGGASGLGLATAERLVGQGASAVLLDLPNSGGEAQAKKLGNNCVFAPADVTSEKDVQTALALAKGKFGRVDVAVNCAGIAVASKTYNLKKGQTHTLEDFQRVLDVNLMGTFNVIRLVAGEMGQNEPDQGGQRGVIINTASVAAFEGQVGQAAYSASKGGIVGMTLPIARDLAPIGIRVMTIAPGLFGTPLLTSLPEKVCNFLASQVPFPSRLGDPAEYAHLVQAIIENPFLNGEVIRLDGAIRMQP

**Q.** For `O=C(O)c1cc(-c2ccc(F)cc2F)ccc1O`, which Potency is on record?
**A.** 31.6 µM (active) and 12.6 µM (active)

**Q.** Which Potency does the source give for `Cc1c(OCC(=O)OC(C)C)ccc2c3c(c(=O)oc12)CCC3` here?
**A.** inactive
